# Test results from ChEMBL document CHEMBL3988442, “University of Dundee, Small-Polar-MMV Screening Library” (2021).
# Hit rate of the full screen: of about 38,000 compounds, about 1,200 (3.2%) showed an effect of 50% or more. The median lay at about -58%. The sample holds strong results, similar compounds and a random draw of the others, so the mix is not that of the screen.
# System: Plasmodium falciparum
# Experiment: Calibr Malaria Delayed Death Assay SOP
# Assay type: functional, organism-based
# Design: scale not given: in the data most compounds retested in dose-response had high values
# Details: concentration 4.99e-06 (unit not given; other assays of the set use mol/L)
row,Compound,Percent Effect [%]
1,Cc1ccnc(OCC(=O)N2CCCC2)n1,-75.67
2,Clc1cc(Cl)cc(CN2CCC(NCc3ncc[nH]3)CC2)c1,83.8
3,O=C(Cn1ccc2sccc2c1=O)NCCC1=CCCCC1,-67.23
4,CCC1CN(Cc2c(O)ccc3oc4c(c23)CCCC4)CCO1 (configuration not stated),59.59
5,O=C(NCCc1ccccc1)NCCN1CCC(c2cccs2)CC1,76.7
6,CC(C)c1n[nH]c(C(=O)Nc2cc[nH]n2)c1Br,-216.8
7,COCCC(=O)N1CCC2(COCc3cnc(-c4cccnc4)nc32)C1 (configuration not stated),-64.26
8,Cc1nc(N2CCCC2)nc2c1CCN(C(=O)N(C)C)CC2,-58.26
9,O=c1[nH]c2cc3c(cc2cc1CN1CCCC1c1ccccn1)CCC3 (configuration not stated),-51.8
10,CCN1CCN(c2ccc(F)cc2C(C)NCc2nc(C)no2)CC1 (configuration not stated),4.183
11,CN1C(=O)C(c2cccnc2)CC12CCN(Cc1nccs1)CC2 (configuration not stated),-72.15
12,CC(C)N1CCC2(CC1)C(=O)N(c1cccnc1)c1ccc(F)cc12.Cl,64.31
13,COCCN1C[C@@H]2[C@@H](OC)CCN(Cc3ccsc3)[C@@H]2C1.O=C(O)C(F)(F)F.O=C(O)C(F)(F)F,66.72
14,CC(Cn1cccn1)NC(=O)NCc1ccnc(OC2CCCC2)c1 (configuration not stated),-91.81
15,NC(=O)C1CCN(CCCNC(=O)Nc2nccs2)CC1,-52.35
16,Cc1cccc(C(=O)N2CCCn3cnc(CN4CCCC4=O)c3C2)n1,-0.7301
17,CC(=O)CSc1nnc2n1N=CN(c1cccc(Cl)c1)C2,-35.13
18,Cc1cc(CN2CCN(c3ccnc(-c4ccccc4)n3)CC2)no1,-117.2
19,CCc1nc(C2CCCN2C(=O)CCCn2cccn2)no1 (configuration not stated),-167.4875
20,Cn1cc(CN2CCC3(CC2)CC(Nc2nccs2)CO3)cn1.O=C(O)C(F)(F)F (configuration not stated),-11.64
21,COc1ccc(CCC(=O)N2CCCC(n3cncn3)C2)cc1 (configuration not stated),-80.83
22,CCN(CC)C(=O)N1CCN(Cc2cnc(C)nc2)[C@H]2CS(=O)(=O)C[C@H]21,-158.8
23,CC1CCCN(CCNC(=O)c2ccn(-c3ccc(F)cc3)n2)C1 (configuration not stated),48.64
24,O=C1CCCCCN1CCC(=O)N1CCCC(c2ccn[nH]2)C1 (configuration not stated),-59.24
25,FC1(F)CCN(Cc2ccccn2)CC12CCN(c1cnccn1)C2.O=C(O)C(F)(F)F.O=C(O)C(F)(F)F.O=C(O)C(F)(F)F (configuration not stated),16.91

row,Compound,Percent Effect [%]
1,CC(NCCCN1CCCC1=O)c1cc(Br)ccc1F (configuration not stated),40.27
2,O=C(C1CC(=O)N(c2n[nH]c3cc(Br)ccc23)C1)N1CCSCC1 (configuration not stated),-122.2
3,CCN(CC)S(=O)(=O)c1ccc(C(=O)NC(C)(C)C)cc1,-100.9
4,COc1cccc(CNCc2cccc(Cl)c2)c1O,84.59
5,CN(C)c1ccc(CNC2(c3ccc(F)cc3)CCOCC2)cc1F,25.79
6,COc1ccc(CNCCC(=O)N2CCc3sccc3C2)cc1O,34.01
7,CCCn1cc(NC(=O)c2ccncc2)ccc1=O,-98.41
8,CC(C)CCOc1ccc(C(C)NC(=O)CSCC(N)=O)cc1 (configuration not stated),-21.89
9,CS(=O)(=O)N1CCC(CNC(=O)C2CCC2)CC1,-20.15
10,Cc1cc(N(Cc2cccnc2)C2CC2)n2nc(C(F)(F)F)nc2n1,22.81
11,CC(=O)N1CCC2(CCN(Cc3cccc(F)c3)CC2)CC1.O=C(O)C(F)(F)F,-62.85
12,Cc1nn(C)cc1-c1cc(C(F)(F)F)nc(NC2CCCCC2)n1,-100.7
13,CCCOC1Sc2nnc(C)n2N=C1c1ccccc1 (configuration not stated),-105.9
14,O=C1CC2(CCN(Cc3ccsc3)C2)CN1c1ccc2c(c1)OCO2 (configuration not stated),-25.08
15,COCCN1CCCC1c1cccc2c1OCCO2 (configuration not stated),-6.29
16,O=C(O)C(F)(F)F.O=C(O)C(F)(F)F.O[C@@H]1CCN(CC2CCOC2)[C@H]1Cc1cccnc1 (some centres not stated),-68.9
17,CC(C)CNC(=O)N1C[C@H]2C[C@H](C(=O)NCc3ccccc3)[C@@H](C1)O2,-25.06
18,Cc1ccc(-c2n[nH]cc2CNCC2CCN(CC(C)O)CC2)cc1 (configuration not stated),-46.8
19,O=C(C1CCOCC1)N1C[C@H](OCc2cccnc2)[C@H]2COC[C@H]21,-121.2
20,COCC(O)CNC(=O)c1cc(COc2ccc3c(c2)CCCC3)on1 (configuration not stated),-3.069
21,CCOc1ccc(CN2CCN(C(=O)c3cc(C4CC4)[nH]n3)CC2)cc1,-17.17
22,O=C(O)C(F)(F)F.O=C(O)C(F)(F)F.c1cc(CN2CC[C@H]3CO[C@H](CN4CCOCC4)[C@H]3C2)cs1,-2.124
23,O=S(=O)(NCC(O)c1cccs1)c1ccccc1Cl (configuration not stated),-35.17
24,COc1ccc(C(C)N2CCC(CO)CC2)cc1Cl (configuration not stated),-19.12
25,Cc1cccc(-c2nc(N)nc3c2CN(C(=O)c2ccncn2)C3C)c1 (configuration not stated),-72.66

row,Compound,Percent Effect [%]
1,Cc1nc2c(c(N3CCC(CCn4cccn4)CC3)n1)CCNCC2,39.53
2,CC(C)[C@H](NC(=O)NC1CCS(=O)(=O)C1)C(=O)NCc1ccc(Cl)cc1 (some centres not stated),-111.5
3,CCN1CCN(CC(O)c2cc(Cl)ccc2Cl)CC1 (configuration not stated),76.72
4,Cc1ccc(-n2cnnn2)cc1NCC(=O)Nc1ccccc1Cl,78.71
5,CN1CC2(CCN(Cc3cccc(C#N)c3)CC2)CC1=O,-15.68
6,CC(C)C(=O)Nc1ccc2c(c1)ncn2CC(=O)NCCN(C)C,-104.6
7,CC(NCC1(N(C)C)CCOCC1)c1ccc(S(C)(=O)=O)cc1 (configuration not stated),-124.5
8,O=C(CN(CC1CCC1)CC(F)(F)F)N1CCCC1,-123.3
9,CNC(=O)N1CCCCC1c1nnc2n1CCCC2 (configuration not stated),-92.12
10,O=C(O)C(F)(F)F.O=C(O)C(F)(F)F.c1cncc(-c2ncnc3c2CCN(Cc2ccsc2)CC3)c1,-128.4
11,Cc1sc(CS(C)(=O)=O)nc1-c1ccc(Cl)cc1,-81.11
12,Cc1cc(C)cc(C(=O)N2CCCN(CC(N)=O)CC2)c1,-30.23
13,Cl.O=C(C1CC1)N1CCc2ccccc2C12CCNCC2,-61.72
14,CCS(=O)(=O)N1CC(c2nc(-c3ccsc3)no2)C1,-143.6
15,N#Cc1cccc(CN2CC[C@@H]3CN(c4ncccn4)CCO[C@@H]3C2)c1.O=C(O)C(F)(F)F,-75.88
16,COc1c(CNC2CCN(c3ncccn3)CC2)c(C)nn1C,-45.93
17,Cc1ccc(C2CN(CCCC#N)CCO2)c(C)c1 (configuration not stated),-121.1
18,CC(C)(C(=O)NCC(=O)N1CCCC1)c1ccccc1F,-11.95
19,O=C(c1cccs1)N1CCc2ncc(Cn3cncn3)n2CC1,-172.5
20,CC(CNS(=O)(=O)c1cccc(Cl)c1)N1CCN(C)CC1 (configuration not stated),77.12
21,Cc1cc(C)cc(CN2CCC3(CC2)CC(Nc2ncccn2)CO3)c1.O=C(O)C(F)(F)F (configuration not stated),60.22
22,CC[C@H]1CN2CC[C@H]1C[C@@H]2CNC(=O)Nc1cc(OC)cc(OC)c1,63.7
23,CNc1cc(C)nc(N2C[C@H](NC(=O)C3CCOCC3)[C@@H](C3CC3)C2)n1,-47.54
24,CN1CCN(C(=O)N2CCCC(c3nccn3CC3CCC3)C2)CC1 (configuration not stated),-95.73
25,CCOc1ccc2nc(CN3CCC(CN)C3)ccc2c1 (configuration not stated),85.08

row,Compound,Percent Effect [%]
1,Cc1cnc(N2CCC3(CCCN(c4ncc(F)cn4)C3)C2)nc1 (configuration not stated),-149.1
2,O=C(c1cccnc1O)N(CCO)Cc1cc(Br)ccc1F,-29.02
3,CSc1cccc(NC(=O)CCC(=O)Nc2nccs2)c1,-6.233
4,COc1ccc(C2OC(COc3ccc(C)cc3)=NN2C(C)=O)cc1 (configuration not stated),-155.6
5,COc1cccc(OC)c1-c1ccnc2cc(CC(=O)N(C)C)nn12,-114.9
6,Cc1nc[nH]c1CN(C)CC1CCCN(CCc2ccc(Cl)cc2)C1 (configuration not stated),82.22
7,Cc1cc(F)c(S(=O)(=O)Nc2ccn(CCC#N)n2)cc1F,-82.35
8,O=C(C1CCC1)N1CCC(C(=O)N2CCC(c3ccc(F)cc3)C2)CC1 (configuration not stated),-81.93
9,COC(=O)NCC(=O)NCC1(c2c(F)cccc2F)CCCC1,68.39
10,O=C(O)C1CCN(C(=O)CCn2ccc3cc(Br)ccc32)CC1,-107.6
11,c1ccc2oc(CCCN3CCc4cncnc4C3)nc2c1,-82.49
12,CN(C)c1ccccc1CN1CCCCC1CNS(C)(=O)=O (configuration not stated),58.92
13,Cc1ncc(-c2ccnc(N3CCC[C@@H]3CO)n2)c(-c2cccnc2)n1,-29.65
14,CO[C@@H]1CCN(Cc2cccs2)[C@@H]2CN(Cc3ccncc3)C[C@@H]21.O=C(O)C(F)(F)F.O=C(O)C(F)(F)F.O=C(O)C(F)(F)F,52.08
15,CCCC1CCCN(Cc2csc(-c3cnn(C)c3)n2)CC1 (configuration not stated),52.75
16,COc1c(C)cnc(CN2CCn3c(nnc3C(C)C)C2)c1C,-75.36
17,c1ccc(CC2(CNCc3ncc[nH]3)CCC2)cc1,42.05
18,FC(F)(F)c1cc(-c2cccs2)nc(N2CCN3CCCC3C2)n1 (configuration not stated),-49.64
19,CS(=O)(=O)NCc1ncn2c1CN(C(=O)C1CCCCC1)CCC2,-51.87
20,CC(NCCNS(=O)(=O)c1cccc(Cl)c1)C1CCOCC1 (configuration not stated),24.26
21,Cc1cc(C(=O)N2CCc3nc(N4CCOCC4)nc(C)c3C2)c(C)o1.O=CO,-46.43
22,COC1CCN(C(=O)Nc2ccccc2)CC(=O)N(C)c2ccccc21 (configuration not stated),-65.05
